Source: PubChem BioAssay (The Scripps Research Institute Molecular Screening Center)
hgDAF-12 ag – activates the H. glycines DAF-12 receptor ligand-binding domain; activation, % at 6.8 µM; HEK293 GAL4-hgDAF12 UAS-luciferase reporter, agonist luminescence; normalized to butyrate control; AID 687014; 370,000 tested, 1.8% active;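 active = activation above a cutoff set at the mean of all screened compounds plus 3 SD, cut at about 10% in these data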;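 also: 0% = DMSO wells and 100% = sodium butyrate wells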
hcDAF12 agonist – activates DAF-12 receptor from parasite H. contortus | activation, % at 6.8 µM | HEK293 hcDAF-12 lit1-tk-luc reporter, luminescence; 0% DMSO, 100% Δ7-dafachronic acid | 370,000 tested, 1.4% active;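 active = activation above the mean of all tested compounds plus 3 SD, cut at about 5.5% in these data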;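 also: 100% = response to 3 µM Δ7-dafachronic acid high control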
DAX1 inh-1 – NR0B1 (DAX1) inhibition. P51843. HEK293 Gal4-DAX1 luciferase reporter, luminescence. inhibition, % at 6.75 µM. 340,000 tested, 0.99% active. AID 504766;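 active = inhibition above the mean over all tested compounds plus 3 SD, cut at about 4.2% in these data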;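 also: 0% = DAX1-transfected cells with DMSO and 100% = empty-vector control cells with DMSO; inhibition shows as a rise in luminescence from relieved DAX1 repression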
Target sequence (P51843 207-470 limits assumed): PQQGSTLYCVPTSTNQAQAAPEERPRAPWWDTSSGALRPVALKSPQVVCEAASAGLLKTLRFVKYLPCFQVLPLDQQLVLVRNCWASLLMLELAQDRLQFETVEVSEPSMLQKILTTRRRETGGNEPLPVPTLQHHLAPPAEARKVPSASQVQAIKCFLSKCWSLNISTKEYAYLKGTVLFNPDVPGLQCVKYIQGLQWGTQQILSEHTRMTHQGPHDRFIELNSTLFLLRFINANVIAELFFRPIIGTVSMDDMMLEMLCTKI
DAX1 inh-2 – inhibitors of DAX1 repression of SF-1 activated StAR promoter | HEK293T StAR-luciferase reporter, SF-1/DAX-1 repression relief | inhibition, % at 6.8 µM | 370,000 tested, 1.1% active | AID 652010;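 active = inhibition above the mean over all tested compounds plus 3 SD, cut at about 3.6% in these data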;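 also: 0% = DAX-1 cells with DMSO and 100% = cells lacking DAX-1 with DMSO; higher inhibition means more luminescence from relief of DAX-1 repression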
ssDAF12 agonist – activators of S. stercoralis DAF-12 nuclear receptor | HEK293 ssDAF-12/GRIP1 lit1-tk-luc reporter, luminescence; % of 3 µM dafachronic acid response | AID 652126 | 370,000 tested, 1% active | activation, % at 6.8 µM;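 active = activation above the mean over all tested compounds plus 3 SD, cut at about 0.9% in these data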;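 also: 0% = DMSO-only wells and 100% = 3 µM delta7-dafachronic acid wells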
hgDAF12 ag – confirmation of H. glycines DAF-12 agonists; shares compounds with hgDAF-12 ag; HEK293 GAL4-hgDAF12 luciferase reporter, agonist mode; percent of butyrate response; activation, % at 6.8 µM; 3,300 tested, 80% active; AID 743050;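 active = mean activation over triplicate wells above the hit cutoff derived from the earlier primary screen, cut at about 11% in these data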;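 also: 0% = DMSO low control and 100% = 2 mM sodium butyrate high control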
LXRb DAF12 ctr – activates human LXR-beta, counter-screen for DAF-12 agonists. 3,300 tested, under 10 active. shares compounds with hgDAF-12 ag. activation, % at 6.8 µM. AID 743051. HEK293 Gal4-LXR luciferase reporter, 24 h;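 active = mean activation of the triplicate above a set limit carried over from the primary screen, none filed active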
Target sequence (P55055 whole entry, looked up, the tested form may be a part): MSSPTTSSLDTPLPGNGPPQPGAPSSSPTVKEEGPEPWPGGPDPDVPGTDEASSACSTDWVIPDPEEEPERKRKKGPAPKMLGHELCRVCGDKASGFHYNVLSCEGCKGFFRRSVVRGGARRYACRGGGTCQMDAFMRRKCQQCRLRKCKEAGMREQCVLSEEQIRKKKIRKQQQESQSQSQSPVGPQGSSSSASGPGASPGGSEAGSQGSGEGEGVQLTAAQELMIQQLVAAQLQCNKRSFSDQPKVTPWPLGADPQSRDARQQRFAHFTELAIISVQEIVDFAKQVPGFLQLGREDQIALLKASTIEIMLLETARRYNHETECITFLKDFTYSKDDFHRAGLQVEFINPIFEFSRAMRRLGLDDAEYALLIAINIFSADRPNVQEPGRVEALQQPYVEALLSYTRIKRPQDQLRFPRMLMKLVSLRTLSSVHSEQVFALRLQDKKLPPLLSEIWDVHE
Starred values were filed as active, the others as inactive. Only some compounds are listed: those with a hit (about 4.1% of all), similar ones and a draw of the others.

For O=c1cc(-c2ccccc2)oc2cc(O)ccc12 the results were hgDAF-12 ag 14.9*, hcDAF12 agonist 2.5, DAX1 inh-1 2.0, DAX1 inh-2 4.5*, ssDAF12 agonist -0.7, hgDAF12 ag 11.9* and LXRb DAF12 ctr 0.6.
O=c1c(-c2ccc3c(c2)OCCO3)coc2cc(O)cc(O)c12 was read as hgDAF-12 ag 13.8*, hcDAF12 agonist 4.0, DAX1 inh-1 1.7, DAX1 inh-2 2.8, ssDAF12 agonist 0.0, hgDAF12 ag 14.8* and LXRb DAF12 ctr 0.7.
`COc1ccc(NC(=O)CSc2nc(C)cc(=O)[nH]2)cc1OC` gave hgDAF-12 ag 0.1, hcDAF12 agonist -1.4, DAX1 inh-2 -0.5 and ssDAF12 agonist -0.4.
`CCOC(=O)[C@]12CCCC3=C1N(CCC3)C(=O)[C@@H](CC(=O)N1CCN(C(=O)c3ccco3)CC1)C2` gave hgDAF-12 ag 3.9, hcDAF12 agonist 2.0, DAX1 inh-2 -0.4 and ssDAF12 agonist -0.7.
COC(=O)C1=C(C)N(Cc2cccc(C(F)(F)F)c2)C(=NCc2ccc3c(c2)OCO3)NC1c1cccc(Cl)c1 (centres undefined) was read as hgDAF-12 ag -0.3, hcDAF12 agonist -1.6, DAX1 inh-2 -0.1 and ssDAF12 agonist -0.6.
For CCc1ccc(NC(=O)Nc2cccs2)cc1 the results were hgDAF-12 ag 14.3*, hcDAF12 agonist 4.1, DAX1 inh-1 2.1, DAX1 inh-2 1.4, ssDAF12 agonist -0.5, hgDAF12 ag 18.1* and LXRb DAF12 ctr 0.6.
For CC(=O)Nc1ccc(OCC[n+]2cccc(C(N)=O)c2)cc1 the results were hgDAF-12 ag 19.7*, hcDAF12 agonist -0.8, DAX1 inh-2 0.0, ssDAF12 agonist -1.2, hgDAF12 ag -0.3 and LXRb DAF12 ctr 0.0.
CC(C)c1ccc(NC(=S)NC2CCCCCC2)cc1 was read as hgDAF-12 ag 15.7*, hcDAF12 agonist 1.5, DAX1 inh-1 -1.3, DAX1 inh-2 2.0, ssDAF12 agonist -1.0, hgDAF12 ag 9.4 and LXRb DAF12 ctr 0.3.
Screening COc1ccc(CN2CCC(CNC(=O)Nc3ccccc3)CC2)cc1 returned hgDAF-12 ag 8.3, hcDAF12 agonist -2.5, DAX1 inh-2 -0.7 and ssDAF12 agonist -1.0.
NC(=NC(=O)/C=C/c1ccccc1Br)N(CC#Cc1ccccc1)CC#Cc1ccccc1 was read as hgDAF-12 ag -1.2, hcDAF12 agonist -1.8 and ssDAF12 agonist -1.2.
Cc1ccc(NC(=O)c2cc(-c3cccc(O)c3)on2)cc1C was read as hgDAF-12 ag 14.4*, hcDAF12 agonist 0.9, DAX1 inh-1 1.8, DAX1 inh-2 3.0, ssDAF12 agonist 1.0*, hgDAF12 ag 14.1* and LXRb DAF12 ctr 0.4.
`CCCC(=O)Nc1nc2ccc(OCC)cc2s1` gave hgDAF-12 ag 16.6*, hcDAF12 agonist 0.7, DAX1 inh-1 -0.1, DAX1 inh-2 3.4, ssDAF12 agonist -0.3, hgDAF12 ag 14.8* and LXRb DAF12 ctr 0.5.
Screening Cc1ccc(NC(=O)c2ccc3ncsc3c2)cc1S(=O)(=O)N(C)C returned hgDAF-12 ag 19.5*, hcDAF12 agonist 3.8, DAX1 inh-2 3.3, ssDAF12 agonist 0.3, hgDAF12 ag 13.9* and LXRb DAF12 ctr 0.7.
`Cc1cnc(C(=O)Nc2nnc(C3CC3)s2)cn1` gave hgDAF-12 ag 0.4, hcDAF12 agonist 1.8, DAX1 inh-1 0.0, DAX1 inh-2 1.1 and ssDAF12 agonist -0.6.
`COc1cc(C(=O)Nc2ccc3c(c2)OCCO3)c(-n2cnnn2)cc1OC` gave hgDAF-12 ag -0.9, hcDAF12 agonist -1.8, DAX1 inh-1 0.7, DAX1 inh-2 0.5 and ssDAF12 agonist -1.0.
`COc1cc(/C=C/C(=O)c2ccccc2)cc(OC)c1OC` gave hgDAF-12 ag -2.6, hcDAF12 agonist -2.5 and ssDAF12 agonist -2.2.
Screening Cc1ccc(C(=O)NCCCc2ccccc2)c(C)c1 returned hgDAF-12 ag 14.8*, hcDAF12 agonist 4.7, DAX1 inh-1 6.8*, DAX1 inh-2 3.1, ssDAF12 agonist 0.2, hgDAF12 ag 15.9* and LXRb DAF12 ctr 0.7.
O=c1cc(-c2ccc(O)cc2)oc2cc(O)cc(O)c12 was read as hgDAF-12 ag 18.4*, hcDAF12 agonist -0.1, DAX1 inh-1 2.0, DAX1 inh-2 3.8*, ssDAF12 agonist -1.0, hgDAF12 ag 9.7 and LXRb DAF12 ctr 0.5.
`Cc1ccc(OCc2nc3ccccc3[nH]2)cc1` gave hgDAF-12 ag 15.5*, hcDAF12 agonist 6.0*, DAX1 inh-1 0.1, DAX1 inh-2 4.2*, ssDAF12 agonist -0.3, hgDAF12 ag 12.8* and LXRb DAF12 ctr 0.7.
For COn1c(-c2ccc(Cl)cc2)nc2ncccc21 the results were hgDAF-12 ag 13.5*, hcDAF12 agonist 3.0, DAX1 inh-1 0.9, DAX1 inh-2 0.3, ssDAF12 agonist -0.2, hgDAF12 ag 10.7* and LXRb DAF12 ctr 0.3.
COc1ccc(C(=O)N/N=C(\C)Cn2cnc([N+](=O)[O-])n2)cc1 was read as hgDAF-12 ag 14.6*, hcDAF12 agonist 2.4, DAX1 inh-1 1.2, DAX1 inh-2 0.2, ssDAF12 agonist -0.6, hgDAF12 ag -0.1 and LXRb DAF12 ctr 0.0.
For COc1cccc(/C=N/NC(=O)c2ccccc2NC(=O)c2ccco2)c1OC the results were hgDAF-12 ag -0.2, hcDAF12 agonist 0.1, DAX1 inh-1 0.6, DAX1 inh-2 -0.8 and ssDAF12 agonist -1.4.
`O=C(O)c1cc(-c2cccs2)[nH]n1` gave hgDAF-12 ag 15.2*, hcDAF12 agonist -0.4, DAX1 inh-1 0.8, DAX1 inh-2 -0.3, ssDAF12 agonist 0.1, hgDAF12 ag 0.9 and LXRb DAF12 ctr 0.0.
Screening N/C(=N\OC(=O)c1ccc(Br)o1)c1cccnc1 returned hgDAF-12 ag 14.5*, hcDAF12 agonist 0.9, DAX1 inh-1 1.4, DAX1 inh-2 1.6, ssDAF12 agonist -1.8, hgDAF12 ag 6.6 and LXRb DAF12 ctr 0.3.
`CC(C)NC(=O)N[C@H]1C[C@@H]2O[C@H](CO)CC[C@@H]2O[C@@H]1CCc1ccc(-c2ccccc2F)cc1` gave hgDAF-12 ag -0.6, hcDAF12 agonist -0.2, DAX1 inh-2 -0.4 and ssDAF12 agonist -0.6.
COc1ccc(C=NNC(=O)NN=Cc2ccc(OC)c(OC)c2)cc1OC was read as hgDAF-12 ag 13.3*, hcDAF12 agonist 3.1, DAX1 inh-1 5.0*, DAX1 inh-2 0.8, ssDAF12 agonist -1.0, hgDAF12 ag 9.3 and LXRb DAF12 ctr 0.2.
Screening CCn1ccc(C(=O)Nc2ccccc2Cl)n1 returned hgDAF-12 ag 13.7*, hcDAF12 agonist 2.7, DAX1 inh-1 1.0, DAX1 inh-2 4.3*, ssDAF12 agonist -1.1, hgDAF12 ag 14.5* and LXRb DAF12 ctr 0.7.
